Test results reported in PubChem BioAssay (Tox21).
Inconclusive results are not listed. Calls of active or inactive are those of the source. Unless noted, calls come from the whole dose curve; as a rule, active = well fitted curve in the direction sought with a large enough effect in the repeat runs; inconclusive = weak or mixed curves; inactive = no such curve, though single readings can be large; an effect the other way counts as inactive or inconclusive.

Columns and labels:
[1] = qHTS RealTime-Glo MT Cell Viability Assay in HEK293 cells - 24 hour (AID 1224886); note: top concentration of the series differs between compounds; nearly all actives have a fitted effect of over 50% in size
Outline: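 HEK293 cells were seeded at 600 cells/well together with NanoLuc luciferase and cell-permeant prosubstrate, preincubated 5 h at 37 C/5% CO2, then given compound in DMSO by pintool. Luminescence from viable-cell prosubstrate reduction was read repeatedly over 40 h.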

[2] = qHTS RealTime-Glo MT Cell Viability Assay in HEK293 cells - 8 hour (AID 1224887); note: top concentration of the series differs between compounds; nearly all actives have a fitted effect of over 50% in size
Outline: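 Real-time viability in HEK293: signal arises when living cells convert a prosubstrate for NanoLuc in the medium, so luminescence tracks viable cell number. Compound (23 nL, DMSO) added 5 h post-seeding; kinetic reads at 0–40 h, 37 C.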

[3] = A CellTox Green Cytotoxicity Assay to monitor cytotoxicity in HEK293 cells - 16 hour (AID 1224888); note: nearly all actives have a fitted effect of over 35% in size; note: potency is the fitted concentration of half-maximal effect
Outline: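 Cells (HEK293, 600/well) and dye reagent are dispensed together. After 5 h at 37 C, 23 nL compound is pinned in. Plates stay at 37 C for 40 h with fluorescence read at 0h, 8h, 16h, 24h, 32h and 40h.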

[4] = qHTS RealTime-Glo MT Cell Viability Assay in HepG2 cells - 0 hour (AID 1224889); note: nearly all actives have a fitted effect of over 50% in size
Outline: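 HepG2 cells were seeded at 600 cells/well together with NanoLuc luciferase and a cell-permeant prosubstrate, preincubated 5 h at 37 C/5% CO2, then pin-dosed with compounds in DMSO. Nonlytic luminescence from viable cells was read at each time point.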

[5] = A CellTox Green Cytotoxicity Assay to monitor cytotoxicity in HepG2 cells - 8 hour (AID 1224890); note: nearly all actives have a fitted effect of over 45% in size; note: potency is the fitted concentration of half-maximal effect
Outline: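 Cells and non-lytic dye reagent are dispensed together (600 HepG2 cells/well) and incubated 5 h before DMSO compound transfer. Kinetic fluorescence is then recorded in the same wells during 40 h at 37 C.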

[6] = qHTS assay to identify small molecule antagonists of the estrogen receptor alpha (ER-alpha) signaling pathway using the BG1 cell line in the presence of 0.1 nM 17-beta-estradiol - cell viability counter screen (AID 1259241); note: nearly all actives have a fitted effect of over 40% in size
Outline: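 Measures cytotoxicity alongside the ER-alpha antagonist readout: VM7Luc4E2 cells, charcoal-stripped serum, 0.1 nM 17beta-estradiol final, 22 hr compound incubation at 37C, CellTiter-Fluor fluorescence.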

[7] = qHTS assay to identify small molecule antagonists of the androgen receptor (AR) signaling pathway using the MDA cell line in the presence of 0.5 nM R1881 - cell viability counter screen (AID 1259242); note: nearly all actives have a fitted effect of over 45% in size
Outline: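 Steps: plate MDA-kb2 cells, rest 5 hr at 37C without CO2; pin in compounds in DMSO; add R1881 to 0.5 nM final; incubate 16 hr; add CellTiter-Fluor, 30 min; read fluorescence.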

[8] = qHTS assay to identify small molecule HDAC inhibitors (AID 1259364);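 note: wild-type HCT-116 cells with endogenous class I/II HDAC activity; top concentration of the series differs between compounds; nearly all actives have a fitted effect of over 45% in size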
Outline: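 Cells (HCT-116, wild type) are seeded at 1,500 per well, incubated overnight, treated with compound in DMSO for 2 hr, then developed with HDAC-Glo I/II reagent for 30 min at room temperature.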

[9] = qHTS assay to identify small molecule HDAC inhibitors - cell viability counter screen (AID 1259365); note: series mostly up to about 92 µM; nearly all actives have a fitted effect of over 50% in size
Outline: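 Following a 2hr exposure of overnight-plated wild-type HCT-116 cells to DMSO-delivered compounds, CellTiter-Glo was added and luminescence recorded after 30min at room temperature.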

[10] = qHTS assay to identify small molecule antagonists of the sonic hedgehog signaling (Shh) pathway - cell viability counter screen (AID 1259367); note: nearly all actives have a fitted effect of over 55% in size
Outline: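 Fluorescence read-out (CellTiter-Fluor, 1 hr at 37C) taken after 23 hr compound treatment of 3T3 Gli1-Luc cells stimulated with conditioned medium. Cells were seeded at 2,000 per well and pre-incubated 4 hr.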

[11] = qHTS assay to identify small molecule agonists of the sonic hedgehog signaling (Shh) pathway (AID 1259368; calls by dose curve;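 note: NIH/3T3-derived 3T3Gli1-Luc cells carrying a stable Gli1-driven firefly luciferase reporter; series mostly up to about 92 µM; nearly all actives have a fitted effect of over 15% in size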)
Outline: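 Cells of a mouse NIH/3T3 clone stably expressing luciferase under the Gli1 transcriptional response element are exposed to test chemicals for 24 hr at 37 C. Pathway activation is detected as a rise in luminescence.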

[12] = qHTS assay to identify small molecule antagonists of the sonic hedgehog signaling (Shh) pathway (AID 1259369; calls by dose curve; note: nearly all actives have a fitted effect of over 45% in size)
Outline: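 Cells are plated and held 4hr at 37 C, compounds (DMSO) are pinned in, conditioned medium is added to stimulate the pathway, and after 24hr luciferase reagent is added for 30min before luminescence is read.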

[13] = qHTS assay to identify small molecule agonists of the androgen receptor (AR) signaling pathway in the presence of an antagonist - cell viability counter screen (AID 1259379);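 note: MDA-kb2 human breast cancer cells carrying an MMTV luciferase reporter; series mostly up to about 92 µM; nearly all actives have a fitted effect of over 25% in size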
Outline: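 Cytotoxicity is assessed by CellTiter-Fluor in MDA-kb2 cells carrying an MMTV-driven luciferase reporter. Cells receive 3.0uM nilutamide plus compounds at 15 concentrations and incubate 16 hr at 37C without CO2 before fluorescence reading.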

[14] = qHTS assay to identify small molecule agonists of the estrogen receptor beta (ER-beta) signaling pathway - cell viability counter screen (AID 1259380); note: nearly all actives have a fitted effect of over 30% in size
Outline: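 Cytotoxicity is measured in parallel with the reporter screen: after 16 hr compound exposure at 37C and a 2 hr LiveBLAzer step, CellTiter-Glo is added to the same ER-beta-UAS-bla HEK293T wells and luminescence read after 30 min.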

[15] = biological target: Estrogen receptor (Homo sapiens) (UniProt P03372); assay: qHTS assay to identify small molecule antagonists of the estrogen receptor alpha (ER-alpha) signaling pathway using the BG1 cell line in the presence of 0.1 nM 17-beta-estradiol (AID 1259244); note: nearly all actives have a fitted effect of over 50% in size
Estrogen receptor (Homo sapiens), sequence (P03372 whole entry, looked up): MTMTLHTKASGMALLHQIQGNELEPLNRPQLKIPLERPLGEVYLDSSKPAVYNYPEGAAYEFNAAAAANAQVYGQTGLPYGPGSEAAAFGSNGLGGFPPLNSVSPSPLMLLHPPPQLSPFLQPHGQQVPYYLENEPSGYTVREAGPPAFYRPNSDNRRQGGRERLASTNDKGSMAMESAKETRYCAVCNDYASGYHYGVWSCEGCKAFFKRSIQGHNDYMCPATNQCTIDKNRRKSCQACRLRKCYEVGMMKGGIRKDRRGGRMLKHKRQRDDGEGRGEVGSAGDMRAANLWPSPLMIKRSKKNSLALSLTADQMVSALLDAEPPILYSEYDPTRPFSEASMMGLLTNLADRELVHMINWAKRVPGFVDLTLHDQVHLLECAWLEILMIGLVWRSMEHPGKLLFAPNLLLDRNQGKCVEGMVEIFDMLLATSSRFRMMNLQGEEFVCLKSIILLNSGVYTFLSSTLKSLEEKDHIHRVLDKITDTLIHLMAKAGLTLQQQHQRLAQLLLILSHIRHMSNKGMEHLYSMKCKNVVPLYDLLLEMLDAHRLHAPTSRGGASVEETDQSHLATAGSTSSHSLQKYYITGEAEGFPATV
Outline: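 Antagonist mode: compounds in DMSO are pinned onto VM7Luc4E2 reporter cells, 0.1 nM final 17beta-estradiol is added, and after 22 h at 37C luciferase luminescence is measured with ONE-Glo.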

[16] = qHTS assay to identify small molecule phospholipidosis (PLD) inducers (AID 1259344; active = well fitted curve in the direction sought with a large enough effect; an effect the other way counts as inactive or inconclusive)
Outline: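 Read-out is LipidTOX Red fluorescence (ex 595/em 615) imaged in HepG2 cells after 24 h compound exposure at 37 C, with Hoechst nuclear counterstain (ex 352/em 461) allowing per-cell normalisation.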

[17] = qHTS assay to identify small molecule agonists of the sonic hedgehog signaling (Shh) pathway - cell viability counter screen (AID 1259366); note: nearly all actives have a fitted effect of over 50% in size
Outline: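 After a 4hr attachment at 37C, NIH/3T3 cells bearing an integrated Gli1-driven luciferase reporter were dosed with compounds. Treatment lasted 24hr, with the final hour including CellTiter-Fluor for a fluorescence viability measurement.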

[18] = biological target: Estrogen receptor beta (Homo sapiens) (UniProt Q92731); assay: qHTS assay to identify small molecule agonists of the estrogen receptor beta (ER-beta) signaling pathway (AID 1259377; active = well fitted activation curve with a large enough effect in the signal ratio in the repeat runs, not every such curve was filed as active; the % refers to the signal ratio; note: potency is the fitted concentration of half-maximal effect)
Estrogen receptor beta (Homo sapiens), sequence (Q92731 whole entry, looked up): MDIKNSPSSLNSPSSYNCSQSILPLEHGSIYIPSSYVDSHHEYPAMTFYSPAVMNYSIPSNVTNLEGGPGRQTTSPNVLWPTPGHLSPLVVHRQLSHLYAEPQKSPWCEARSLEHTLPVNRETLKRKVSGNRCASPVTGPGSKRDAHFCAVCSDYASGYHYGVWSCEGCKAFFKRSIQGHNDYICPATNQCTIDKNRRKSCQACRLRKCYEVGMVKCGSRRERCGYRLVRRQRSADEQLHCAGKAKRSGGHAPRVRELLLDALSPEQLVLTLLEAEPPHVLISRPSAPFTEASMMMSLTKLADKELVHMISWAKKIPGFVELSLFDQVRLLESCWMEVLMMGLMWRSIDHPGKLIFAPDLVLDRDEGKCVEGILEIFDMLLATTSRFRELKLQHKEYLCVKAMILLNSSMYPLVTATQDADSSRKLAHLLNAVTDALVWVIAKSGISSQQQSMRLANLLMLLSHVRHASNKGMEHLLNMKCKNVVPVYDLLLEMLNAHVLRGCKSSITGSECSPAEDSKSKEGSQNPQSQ
Outline: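 In HEK293T cells bearing a UAS-beta-lactamase reporter under ER-beta control, DMSO-delivered compounds were incubated for 16 hr at 37C. Activity was detected as fluorescence 2 hours after LiveBLAzer B/G FRET substrate addition.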

[19] = biological target: Estrogen receptor beta (Homo sapiens) (UniProt Q92731); assay: qHTS assay to identify small molecule antagonists of the estrogen receptor beta (ER-beta) signaling pathway (AID 1259378; active = well fitted inhibition curve with a large enough effect in the signal ratio in the repeat runs, not every such curve was filed as active; the % refers to the signal ratio)
Outline: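 ER-beta-UAS-bla HEK293T cells in 2% charcoal-stripped FBS medium treated with compound plus 1nM final 17-beta-estradiol for 16 hr at 37C. Beta-lactamase reporter read by FRET substrate fluorescence after 2 hours at room temperature.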

[20] = biological target: Androgen receptor (Homo sapiens) (UniProt P10275); assay: qHTS assay to identify small molecule antagonists of the androgen receptor (AR) signaling pathway using the MDA cell line in the presence of 0.5 nM R1881 (AID 1259243); note: nearly all actives have a fitted effect of over 50% in size
Androgen receptor (Homo sapiens), sequence (P10275 whole entry, looked up): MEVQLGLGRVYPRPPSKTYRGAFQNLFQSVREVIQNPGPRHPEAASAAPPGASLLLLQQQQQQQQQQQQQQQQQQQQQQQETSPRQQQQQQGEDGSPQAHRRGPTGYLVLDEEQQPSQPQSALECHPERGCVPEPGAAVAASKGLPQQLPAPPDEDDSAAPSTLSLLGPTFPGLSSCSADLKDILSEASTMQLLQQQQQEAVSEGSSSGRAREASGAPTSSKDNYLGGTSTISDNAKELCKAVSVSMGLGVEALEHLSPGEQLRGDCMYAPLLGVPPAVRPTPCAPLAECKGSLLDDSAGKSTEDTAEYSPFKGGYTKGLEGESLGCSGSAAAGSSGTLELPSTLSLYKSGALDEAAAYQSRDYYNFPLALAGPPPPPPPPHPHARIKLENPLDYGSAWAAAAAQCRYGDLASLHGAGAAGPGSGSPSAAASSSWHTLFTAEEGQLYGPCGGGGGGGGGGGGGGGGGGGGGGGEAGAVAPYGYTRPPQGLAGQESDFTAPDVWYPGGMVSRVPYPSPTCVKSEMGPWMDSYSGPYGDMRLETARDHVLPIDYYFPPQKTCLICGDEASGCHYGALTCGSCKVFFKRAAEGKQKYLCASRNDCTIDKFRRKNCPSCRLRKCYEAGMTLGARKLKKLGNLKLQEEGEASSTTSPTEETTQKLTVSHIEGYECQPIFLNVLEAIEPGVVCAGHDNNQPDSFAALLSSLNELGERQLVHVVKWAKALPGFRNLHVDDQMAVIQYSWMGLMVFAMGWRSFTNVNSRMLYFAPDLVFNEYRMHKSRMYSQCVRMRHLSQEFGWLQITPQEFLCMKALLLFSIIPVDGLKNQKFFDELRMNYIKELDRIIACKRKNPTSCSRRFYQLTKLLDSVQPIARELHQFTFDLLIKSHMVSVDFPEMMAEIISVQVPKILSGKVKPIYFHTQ
Outline: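 Stably transfected MDA-kb2 cells express luciferase from an MMTV promoter bearing both AR and GR response elements. Compounds plus 0.5 nM R1881 (final) were incubated 16 hr at 37C without CO2, then luminescence measured.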
% is set by controls: 0 for no effect and ±100 for the full control effect.

CCC(C)(CCC(C)C)C(=O)[O-].CCC(C)(CCC(C)C)C(=O)[O-].[Zn+2] (stereo not given)
inactive: Potency [1] | Potency [2] | Potency [3] | Potency [4] | Potency [5] | Potency [6] | Potency [7] | Potency [8] | outcome [9] | Potency [10] | outcome [11] | Potency [12] | Potency [13] | outcome [14]

CCNC(=O)NCCCOc1cccc(CN2CCCCC2)c1
inactive: Potency [1] | Potency [2] | Potency [3] | Potency [4] | Potency [5] | Potency [7] | Potency [15] | outcome [16] | Potency [8] | outcome [9] | Potency [17] | Potency [10] | outcome [11] | Potency [12] | Potency [13] | outcome [14]

Cc1ccc2c(c1)c1c3n2CCNC3CCC1 (stereo not given)
inactive: Potency [1] | Potency [2] | Potency [3] | Potency [4] | Potency [5] | Potency [6] | Potency [7] | Potency [8] | outcome [9] | Potency [10] | Potency [12] | Potency [18] | Potency [13]

O=C(/C=C/c1ccccc1)NCCO
active: Potency [3] 8.49 µM | Potency [5] 10.7 µM
inactive: Potency [1] | Potency [2] | Potency [4] | Potency [7] | outcome [16] | outcome [9] | Potency [17] | Potency [10] | outcome [11] | Potency [18] | outcome [19] | Potency [13]

COc1ccc(OC)c(NC(=O)CC(C)=O)c1
inactive: Potency [1] | Potency [2] | Potency [3] | Potency [4] | Potency [5] | Potency [7] | Potency [8] | outcome [9] | Potency [17] | Potency [10] | outcome [11] | Potency [12] | Potency [18] | outcome [19] | Potency [13] | outcome [14]

O=C(c1ccc2c(c1)C(=O)OC2=O)c1ccc2c(c1)C(=O)OC2=O
inactive: Potency [1] | Potency [2] | Potency [3] | Potency [4] | Potency [5] | Potency [6] | Potency [7] | Potency [8] | outcome [9] | Potency [17] | Potency [10] | Potency [12] | Potency [18] | Potency [13] | outcome [14]

Nc1ccc(C(=O)OCC(O)CO)cc1 (stereo not given)
inactive: Potency [1] | Potency [2] | Potency [3] | Potency [4] | Potency [5] | Potency [7] | Potency [15] | Potency [8] | outcome [9] | Potency [17] | Potency [10] | outcome [11] | Potency [12] | Potency [18] | Potency [13] | outcome [14]

COc1cc(C=O)ccc1OC(=O)C(C)C
inactive: Potency [1] | Potency [2] | Potency [3] | Potency [4] | Potency [5] | Potency [6] | Potency [7] | Potency [8] | outcome [9] | Potency [17] | Potency [10] | Potency [13] | outcome [14]

CC(C)COC(=O)CC(C(=O)OCC(C)C)S(=O)(=O)O (stereo not given)
inactive: Potency [1] | Potency [2] | Potency [3] | Potency [4] | Potency [5] | Potency [7] | Potency [15] | Potency [8] | outcome [9] | Potency [17] | Potency [10] | outcome [11] | Potency [12] | Potency [18] | outcome [19] | Potency [13] | outcome [14]

CN(C)CCCNCCC#N
inactive: Potency [1] | Potency [2] | Potency [3] | Potency [4] | Potency [5] | Potency [6] | Potency [7] | Potency [8] | outcome [9] | Potency [10] | outcome [11] | Potency [12] | Potency [18] | outcome [19] | Potency [13]

BrC/C=C/CBr
inactive: activity change, negative = cytotoxicity [1] 0.605% [at 15.8 µM] | activity change, negative = cytotoxicity [2] -6.32% [at 15.8 µM] | activity change [3] 4.41% [at 15.8 µM, active compounds read high] | activity change, negative = cytotoxicity [4] 4.43% [at 15.8 µM] | cytotoxicity increase [5] -2.29% [at 15.8 µM] | activity change, negative = cytotoxicity [6] 5.53% [at 19 µM] | viability change, negative = cytotoxic [7] 0.0069% [at 19 µM] | activity change, negative = inhibition [8] -0.207% [at 19 µM] | activity change, negative = cytotoxicity [9] 2.41% [at 19 µM] | viability change, negative = cytotoxic [10] -1.72% [at 19 µM] | activity change [11] -1.5% [at 18.9 µM] | activation [18] 0.425% [at 19 µM] | activity, negative = inhibition [19] 8.47% [at 19 µM] | activity change, negative = cytotoxicity [13] 0.671% [at 19 µM] | activity change, negative = cytotoxicity [14] 4.89% [at 19 µM]

COc1cc2c3cc1Oc1cc(ccc1O)C[C@@H]1c4c(cc(OC)c(O)c4Oc4ccc(cc4)C[C@@H]3N(C)CC2)CC[N+]1(C)C
inactive: Potency [1] | Potency [2] | Potency [3] | Potency [4] | Potency [5] | Potency [7] | outcome [16] | Potency [8] | outcome [9] | Potency [17] | Potency [10] | outcome [11] | Potency [12] | Potency [13]
active: Potency [18] 26.6 µM

C[CH2][Ge]([Cl])([CH2]C)[CH2]C
inactive: Potency [1] | Potency [2] | Potency [3] | Potency [4] | Potency [5] | Potency [6] | Potency [7] | Potency [8] | outcome [9] | Potency [10] | Potency [18] | outcome [19] | Potency [13] | outcome [14]

COCCOCCOCCOC
inactive: Potency [1] | Potency [2] | Potency [3] | Potency [4] | Potency [5] | Potency [6] | Potency [7] | Potency [8] | outcome [9] | Potency [10] | outcome [11] | Potency [12] | Potency [18] | Potency [13]

COc1ccc(/C=N/NC(=O)c2ccncc2)cc1OC
inactive: Potency [1] | Potency [2] | Potency [3] | Potency [4] | Potency [5] | Potency [7] | outcome [20] | Potency [15] | outcome [16] | Potency [8] | outcome [9] | Potency [17] | Potency [10] | outcome [11] | Potency [12] | Potency [18] | Potency [13] | outcome [14]

CCCCC(CC)COC(=O)c1ccccc1 (stereo not given)
inactive: Potency [1] | Potency [2] | Potency [3] | Potency [4] | Potency [5] | Potency [7] | Potency [15] | Potency [8] | outcome [9] | Potency [17] | Potency [10] | outcome [11] | Potency [18] | Potency [13] | outcome [14]

Cc1cccc(NC(=S)N(C)C)c1
inactive: Potency [1] | Potency [2] | Potency [3] | Potency [4] | Potency [5] | Potency [6] | Potency [7] | Potency [8] | outcome [9] | Potency [17] | Potency [10] | Potency [12] | Potency [18] | Potency [13] | outcome [14]
